Measurements: the supplement of paper PMC11172423

Tested on: Madurella mycetomatis MM55
Assay: growth relative to untreated control; higher = less inhibition, active = 20 or less
Conditions: 25 µM
Method: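 Hyphal fragments of M. mycetomatis MM55 or F. senegalensis CBS197.79 in RPMI 1640/MOPS were exposed to each MMV COVID Box or Global Health Priority Box compound at 100 or 25 µM for 7 days at 37 °C. Viability was read with MTS (490 nm, M. mycetomatis) or resazurin (600 nm, F. senegalensis), background-corrected with a medium-only control and expressed as % growth relative to the untreated growth control. Inhibition of more than 80% was taken as growth inhibition.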

| Structure (SMILES) | growth |
| --- | --- |
| CCN(CCO)CCCC(C)Nc1ccnc2cc(Cl)ccc12 (stereo not given) | 85.1% (inactive) |
| CCN1CCN(C2CCN(C(=O)COc3ccc(-c4ccccc4F)cc3)CC2)CC1 | 105% (inactive) |
| CCOc1ccc(-c2ccnc(Nc3cncc(OC)c3)n2)cc1C#N | 88.5% (inactive) |
| CC(=O)Oc1ccccc1C(=O)Nc1ncc([N+](=O)[O-])s1 | 87.7% (inactive) |
| Cc1c2c(n3c(nc4ccccc43)c1C#N)N(CCN(C)C)CC2 | 101% (inactive) |
| CC(C)CC(NCCc1ccccc1O)c1ccccn1 (stereo not given) | 41.8% (inactive) |
| CN(C)CCCN1C(=O)c2[nH]nc(-c3ccc(Cl)cc3O)c2C1c1ccc(Cl)cc1 (stereo not given) | 68% (inactive) |
| CC(CN1c2ccccc2Sc2ccccc21)N(C)C (stereo not given) | 77.8% (inactive) |
| O=C(Nc1cccc(-c2cc3nc(Nc4ccc(N5CCOCC5)cc4)ncc3[nH]2)c1)C1CC1 | 78.9% (inactive) |
| Nc1nc(S)c2[nH]cnc2n1 | 71.8% (inactive) |
| Cn1ccnc1SCC(=O)Nc1ccc(C(=O)Nc2ncccc2O)cc1 | 102% (inactive) |
| N#Cc1ccc(-c2ccc3nc(Oc4ccc(C(F)(F)F)cn4)cn3c2)nc1 | 32.3% (inactive) |
| CNC(=O)c1cc(-c2n[nH]c3ccc(-c4nc(C5CCCN5)n[nH]4)cc23)ccc1F (stereo not given) | 98.4% (inactive) |
| C[C@H]1O[C@@H](O[C@H]2[C@@H](O)C[C@H](O[C@H]3[C@@H](O)C[C@H](O[C@H]4CC[C@@]5(C)[C@H](CC[C@@H]6[C@@H]5C[C@@H](O)[C@]5(C)[C@@H](C7=CC(=O)OC7)CC[C@]65O)C4)O[C@@H]3C)O[C@@H]2C)C[C@H](O)[C@@H]1O | 82.1% (inactive) |
| COc1ccc(-c2cc3ncnc(N4CCN(CCN5CCCC5)CC4)c3s2)cc1 | 4.86% (active) |
| CC(C)(C)NCc1ccc(Nc2ccnc3cc(Cl)ccc23)cc1O | 79.1% (inactive) |
| CC(C)(C)Nc1ncc2nc(Nc3cccc(C(F)(F)F)c3)n(CC3CCNCC3)c2n1 | 107% (inactive) |
| CCc1nn2c(Nc3ccncc3)cc(C)nc2c1-c1ccccc1 | 96.8% (inactive) |
| Nc1nc(C2CC2)cn1CC(O)c1ccc(Cl)cc1Cl (stereo not given) | 83.6% (inactive) |
| COC(=O)C1=C(C)NC(C)=C(C(=O)OC)C1c1ccccc1[N+](=O)[O-] | 89.7% (inactive) |

Same assay, conditions: 100 µM

| Structure (SMILES) | growth |
| --- | --- |
| CCN(CCO)CCCC(C)Nc1ccnc2cc(Cl)ccc12 (stereo not given) | 78.2% (inactive) |
| CCN1CCN(C2CCN(C(=O)COc3ccc(-c4ccccc4F)cc3)CC2)CC1 | 41.1% (inactive) |
| CCOc1ccc(-c2ccnc(Nc3cncc(OC)c3)n2)cc1C#N | 68.7% (inactive) |
| CC(=O)Oc1ccccc1C(=O)Nc1ncc([N+](=O)[O-])s1 | 95.6% (inactive) |
| Cc1c2c(n3c(nc4ccccc43)c1C#N)N(CCN(C)C)CC2 | 43.7% (inactive) |
| CC(C)CC(NCCc1ccccc1O)c1ccccn1 (stereo not given) | 41.6% (inactive) |
| CN(C)CCCN1C(=O)c2[nH]nc(-c3ccc(Cl)cc3O)c2C1c1ccc(Cl)cc1 (stereo not given) | 6.84% (active) |
| CC(CN1c2ccccc2Sc2ccccc21)N(C)C (stereo not given) | 3.58% (active) |
| O=C(Nc1cccc(-c2cc3nc(Nc4ccc(N5CCOCC5)cc4)ncc3[nH]2)c1)C1CC1 | 72.6% (inactive) |
| Nc1nc(S)c2[nH]cnc2n1 | 92.8% (inactive) |
| Cn1ccnc1SCC(=O)Nc1ccc(C(=O)Nc2ncccc2O)cc1 | 64.9% (inactive) |
| N#Cc1ccc(-c2ccc3nc(Oc4ccc(C(F)(F)F)cn4)cn3c2)nc1 | 82.2% (inactive) |
| CNC(=O)c1cc(-c2n[nH]c3ccc(-c4nc(C5CCCN5)n[nH]4)cc23)ccc1F (stereo not given) | 71.5% (inactive) |
| C[C@H]1O[C@@H](O[C@H]2[C@@H](O)C[C@H](O[C@H]3[C@@H](O)C[C@H](O[C@H]4CC[C@@]5(C)[C@H](CC[C@@H]6[C@@H]5C[C@@H](O)[C@]5(C)[C@@H](C7=CC(=O)OC7)CC[C@]65O)C4)O[C@@H]3C)O[C@@H]2C)C[C@H](O)[C@@H]1O | 90.8% (inactive) |
| COc1ccc(-c2cc3ncnc(N4CCN(CCN5CCCC5)CC4)c3s2)cc1 | 4.96% (active) |
| CC(C)(C)NCc1ccc(Nc2ccnc3cc(Cl)ccc23)cc1O | 3.73% (active) |
| CC(C)(C)Nc1ncc2nc(Nc3cccc(C(F)(F)F)c3)n(CC3CCNCC3)c2n1 | 69.3% (inactive) |
| CCc1nn2c(Nc3ccncc3)cc(C)nc2c1-c1ccccc1 | 75.7% (inactive) |
| Nc1nc(C2CC2)cn1CC(O)c1ccc(Cl)cc1Cl (stereo not given) | 83.2% (inactive) |
| COC(=O)C1=C(C)NC(C)=C(C(=O)OC)C1c1ccccc1[N+](=O)[O-] | 4.04% (active) |
